# In PubChem BioAssay (EPA / NIEHS):
# Records with an inconclusive call do not appear. Calls of active or inactive are those of the source. The calls were made as follows, unless noted: active = hit-call score of the fitted dose curve at least 0.9, where 1 is the maximum; inconclusive = response in the unintended direction; inactive = score below 0.9.
# Columns and labels:
# [1] = biological target: Agonist Androgen Response Element (ARE), AR (gene 367) (UniProt P10275); assay: OT_AR_ARELUC_AG_1440: Odyssey Thera (OT) 24-hour CHO-K1 Luciferase Assay for Agonist Androgen Response Element (ARE) (AID 2283379)
# Agonist Androgen Response Element (ARE), AR (gene 367), sequence (P10275 whole entry, looked up): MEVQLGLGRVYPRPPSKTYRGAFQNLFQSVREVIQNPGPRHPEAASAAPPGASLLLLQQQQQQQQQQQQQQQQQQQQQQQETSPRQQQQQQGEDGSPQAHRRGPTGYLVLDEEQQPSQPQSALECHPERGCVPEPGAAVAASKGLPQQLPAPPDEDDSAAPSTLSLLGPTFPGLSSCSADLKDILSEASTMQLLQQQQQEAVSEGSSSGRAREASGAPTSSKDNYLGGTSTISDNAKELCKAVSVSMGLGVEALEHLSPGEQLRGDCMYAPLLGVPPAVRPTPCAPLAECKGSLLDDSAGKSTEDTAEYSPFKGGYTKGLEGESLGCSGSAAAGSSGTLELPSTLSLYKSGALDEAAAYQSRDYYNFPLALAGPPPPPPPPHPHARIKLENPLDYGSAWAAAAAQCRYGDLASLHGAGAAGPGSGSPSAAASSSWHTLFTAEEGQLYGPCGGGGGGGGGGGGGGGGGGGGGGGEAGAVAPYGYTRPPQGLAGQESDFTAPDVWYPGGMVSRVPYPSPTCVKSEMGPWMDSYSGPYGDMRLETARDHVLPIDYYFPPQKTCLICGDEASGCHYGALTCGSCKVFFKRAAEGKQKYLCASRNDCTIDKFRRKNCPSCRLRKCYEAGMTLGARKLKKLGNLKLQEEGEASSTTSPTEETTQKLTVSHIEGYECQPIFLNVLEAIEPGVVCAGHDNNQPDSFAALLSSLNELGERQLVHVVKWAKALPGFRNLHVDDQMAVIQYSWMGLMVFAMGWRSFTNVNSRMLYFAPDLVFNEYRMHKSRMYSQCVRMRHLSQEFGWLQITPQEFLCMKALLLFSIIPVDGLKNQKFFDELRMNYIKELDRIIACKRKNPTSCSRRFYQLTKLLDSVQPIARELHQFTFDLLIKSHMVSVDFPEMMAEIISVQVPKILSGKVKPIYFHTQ
# Procedure, shortened: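 CHO-K1 cells carrying an ARE-driven luciferase reporter were exposed to compounds for 24 h. Luminescence was then read after adding a D-luciferin/ATP mix, and activity was scored as a gain in signal over DMSO vehicle.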
# [2] = biological target: Estrogen receptor (Homo sapiens) (UniProt P03372); assay: OT_ERa_GFPERaERE_0480: Odyssey Thera (OT) 8-hour HeLa Transcription Induction Assay for Estrogen Receptor (AID 2283381; active = hit-call score of the fitted dose curve at least 0.9, where 1 is the maximum; inactive = score below 0.9)
# Estrogen receptor (Homo sapiens), sequence (P03372 whole entry, looked up): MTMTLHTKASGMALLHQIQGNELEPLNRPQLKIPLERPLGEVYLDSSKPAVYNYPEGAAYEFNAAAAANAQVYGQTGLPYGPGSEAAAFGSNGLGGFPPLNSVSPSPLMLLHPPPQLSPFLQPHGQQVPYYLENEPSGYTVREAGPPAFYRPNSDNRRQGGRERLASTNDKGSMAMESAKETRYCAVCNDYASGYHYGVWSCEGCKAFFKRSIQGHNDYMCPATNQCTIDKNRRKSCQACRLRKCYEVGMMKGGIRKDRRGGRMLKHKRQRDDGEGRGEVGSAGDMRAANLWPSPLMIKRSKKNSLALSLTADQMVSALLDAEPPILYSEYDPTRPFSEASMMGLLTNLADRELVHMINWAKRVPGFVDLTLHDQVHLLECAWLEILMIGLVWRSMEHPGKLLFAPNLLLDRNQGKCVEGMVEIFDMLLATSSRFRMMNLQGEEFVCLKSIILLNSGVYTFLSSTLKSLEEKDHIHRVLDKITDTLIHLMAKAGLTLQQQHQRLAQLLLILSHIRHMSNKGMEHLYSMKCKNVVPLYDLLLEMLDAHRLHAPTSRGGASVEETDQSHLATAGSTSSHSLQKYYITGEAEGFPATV
# Procedure, shortened: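 HeLa cells dosed with compound and imaged by fluorescence microscopy at 8 h; GFP induction from an ERE reporter quantified by high-content image analysis and fitted as gain of signal against DMSO baseline.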
# [3] = biological target: Estrogen receptor (Homo sapiens) (UniProt P03372); assay: OT_ERa_GFPERaERE_0120: Odyssey Thera (OT) 2-hour HeLa Transcription Induction Assay for Estrogen Receptor (AID 2283382)
# Procedure, shortened: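 HeLa cells were dosed with test chemical and read 2 hours later for GFP-ERα/ERE-linked fluorescent protein induction by fluorescence microscopy. Gain-of-signal was fitted relative to DMSO baseline, quantified by high content image analysis.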
# [4] = biological target: Bile acid receptor (Homo sapiens) (UniProt Q96RI1); assay: OT_FXR_FXRSRC1_0480: Odyssey Thera (OT) 8-hour HEK293T Protein-Complementation Assay for Farnesoid X receptor/SRC-1 Co-activator (AID 2283383)
# Bile acid receptor (Homo sapiens), sequence (Q96RI1 whole entry, looked up, the tested form may be a part): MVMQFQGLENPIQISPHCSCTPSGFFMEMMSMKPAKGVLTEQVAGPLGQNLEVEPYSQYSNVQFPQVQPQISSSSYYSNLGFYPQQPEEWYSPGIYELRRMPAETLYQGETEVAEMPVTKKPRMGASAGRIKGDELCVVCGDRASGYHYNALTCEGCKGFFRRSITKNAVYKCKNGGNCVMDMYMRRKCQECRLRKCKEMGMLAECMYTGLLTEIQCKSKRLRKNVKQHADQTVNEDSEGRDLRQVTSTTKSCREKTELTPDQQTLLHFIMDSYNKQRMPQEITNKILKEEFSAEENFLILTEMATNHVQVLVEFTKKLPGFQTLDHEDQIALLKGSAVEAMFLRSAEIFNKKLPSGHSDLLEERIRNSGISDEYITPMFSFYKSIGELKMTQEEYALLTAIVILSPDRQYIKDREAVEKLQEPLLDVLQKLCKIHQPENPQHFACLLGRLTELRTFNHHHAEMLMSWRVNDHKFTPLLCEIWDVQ
# Procedure, shortened: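 HEK293T cells expressing FXR and SRC-1 fused to reporter fragments were dosed with compound for 8 h; fluorescence from the reconstituted reporter marked co-activator recruitment. Gain of signal was fitted against the DMSO baseline.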
# AR (gene 367) [5] = biological target: AR (gene 367) (UniProt P10275); assay: ACEA_AR_agonist_80hr: ACEA Biosciences xCELLigence Real-Time Cell Analysis on Androgen Receptor Agonism for Proliferation (AID 2283783);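 also: hits increase impedance growth signal above DMSO baseline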
# AR (gene 367), sequence (P10275 whole entry, looked up): as the sequence (P10275 whole entry, looked up) above
# Procedure, shortened: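 Proliferation of 22Rv1 prostate cancer cells tracked by electrical impedance, endpoint taken at 80 hours after dosing. Eight-point 1:4 dilutions from 100 uM maximum final, duplicate; testosterone and MG132 as positive controls, assay media as negative.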
# AR (gene 367) [6] = biological target: AR (gene 367) (UniProt P10275); assay: ACEA_AR_antagonist_80hr: ACEA Biosciences xCELLigence Real-Time Cell Analysis on Androgen Receptor Antagonism for Proliferation (AID 2283787);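 also: 22Rv1 human prostate cancer cells with growth followed by electrical impedance; hits lower the impedance growth signal relative to DMSO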
# Procedure, shortened: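 22Rv1 cells in assay medium, growth tracked by electrical impedance; compounds eight-point 1:4 dilutions from 100 uM final, duplicate plates. Endpoint at 80 h; loss of signal versus DMSO.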
# [7] = biological target: Nucleoli Translocation, AR (gene 367) (UniProt P10275); assay: UPITT_HCI_U2OS_AR_TIF2_Nucleoli_Antagonist: University of Pittsburgh U2OS Androgen Receptor-Transcriptional Intermediary Factor 2 (AR-TIF2) Antagonism High Content Imaging Assay for Nucleoli Translocation (AID 2283997)
# Nucleoli Translocation, AR (gene 367), sequence (P10275 whole entry, looked up): as above
# Procedure, shortened: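 U2OS cells co-expressing red-fluorescent-tagged human AR and green-fluorescent-tagged TIF2, imaged by high-content microscopy for nucleolar red fluorescence. Antagonist mode against DHT; primary screen at 20 uM final (0.2% DMSO).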
# [8] = biological target: Ratio of Nucleoli Translocation and Cytoplasm, AR (gene 367) (UniProt P10275); assay: UPITT_HCI_U2OS_AR_TIF2_Nucleoli_Cytoplasm_Ratio_Agonist: University of Pittsburgh U2OS Androgen Receptor-Transcriptional Intermediary Factor 2 (AR-TIF2) Agonism High Content Imaging Assay for Ratio of Nucleoli Translocation and Cytoplasm (AID 2284000);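 also: hits raise the red nucleolar to cytoplasm ratio above vehicle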
# Ratio of Nucleoli Translocation and Cytoplasm, AR (gene 367), sequence (P10275 whole entry, looked up): as above
# Procedure, shortened: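 U2OS cells expressing RFP-tagged human AR and GFP-tagged TIF2; high-content imaging ratio of nucleolar to cytoplasmic red fluorescence, fitted as gain of signal vs DMSO. Single point at 20 uM final (0.2% DMSO); concentration-response 0.195-50 uM final (0.5% DMSO).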
# PGR (gene 5241) = PGR (gene 5241) (UniProt P06401); assay: NVS_NR_hPR: NovaScreen (NVS) Nuclear Receptor Binding Assay for human Progestron Receptor (PR) (AID 2283360)
# PGR (gene 5241), sequence (P06401 whole entry, looked up): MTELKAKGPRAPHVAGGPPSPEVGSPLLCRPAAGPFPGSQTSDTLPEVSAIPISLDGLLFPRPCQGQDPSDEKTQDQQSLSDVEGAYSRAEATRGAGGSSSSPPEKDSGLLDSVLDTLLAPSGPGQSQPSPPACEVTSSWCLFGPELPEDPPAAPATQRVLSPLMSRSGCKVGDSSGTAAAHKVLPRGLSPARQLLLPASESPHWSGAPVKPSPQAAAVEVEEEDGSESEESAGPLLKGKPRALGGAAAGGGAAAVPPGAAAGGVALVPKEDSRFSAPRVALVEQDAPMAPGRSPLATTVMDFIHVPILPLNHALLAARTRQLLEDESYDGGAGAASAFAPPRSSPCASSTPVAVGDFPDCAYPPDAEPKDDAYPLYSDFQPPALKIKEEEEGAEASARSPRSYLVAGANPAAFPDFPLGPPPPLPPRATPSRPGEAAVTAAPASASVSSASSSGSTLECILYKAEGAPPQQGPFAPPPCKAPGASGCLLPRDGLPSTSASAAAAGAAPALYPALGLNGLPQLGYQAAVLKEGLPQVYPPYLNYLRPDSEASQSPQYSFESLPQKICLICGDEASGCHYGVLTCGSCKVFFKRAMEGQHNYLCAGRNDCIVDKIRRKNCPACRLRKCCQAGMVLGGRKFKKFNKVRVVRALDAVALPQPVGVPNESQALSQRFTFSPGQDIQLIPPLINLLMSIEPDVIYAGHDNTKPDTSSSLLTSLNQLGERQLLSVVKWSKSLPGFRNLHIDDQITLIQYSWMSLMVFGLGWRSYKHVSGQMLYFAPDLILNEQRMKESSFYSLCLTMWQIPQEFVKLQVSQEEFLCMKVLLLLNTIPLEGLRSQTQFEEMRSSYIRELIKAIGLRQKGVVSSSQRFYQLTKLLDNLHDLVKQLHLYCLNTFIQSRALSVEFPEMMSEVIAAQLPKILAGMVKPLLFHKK
# Procedure, shortened: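 Cell-free radioligand binding using receptor protein extracted from T47D cells, read by scintillation counting 18 hours after dosing. Loss of signal relative to DMSO baseline indicates displacement; primary screen single concentration 25 uM in duplicate, actives followed in concentration series.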
# [9] = read-out: Tissue plasminogen activator (tPA), PLAT (gene 5327); assay: BSK_BE3C_tPA: BioMAP Diversity Plus: BE3C Assay for Tissue plasminogen activator (tPA) Biomarker Activity (AID 2283041; active = hit-call score of the fitted dose curve at least 0.9, where 1 is the maximum; inactive = score below 0.9;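 also: tPA level quantified by ELISA one day after compound addition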); details: primary human bronchial epithelial cells; actives raise or lower the signal
# Procedure, shortened: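 Human primary bronchial epithelial cells were dosed with chemical and tPA biomarker levels measured by ELISA 24 hours later. Activity was fitted bidirectionally against DMSO as negative control and baseline.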
# [10] = biological target: human Neurokinin, NK2 Receptor, TACR2 (gene 6865) (UniProt P21452); assay: NVS_GPCR_hNK2: NovaScreen (NVS) G Protein-Coupled Receptor Assay for human Neurokinin, NK2 Receptor (AID 2283278);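 also: actives reduce bound radioligand signal relative to DMSO baseline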
# Procedure, shortened: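 CHO-derived membrane protein, radioligand displacement, filter scintillation read at 4 h post-dose. Single-point 25 uM in duplicate, then concentration series for actives; DMSO as negative control.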
# [11] = biological target: human Opioid Receptor Mu (Opiate Mu), OPRM1 (gene 4988) (UniProt P35372); assay: NVS_GPCR_hOpiate_mu: NovaScreen (NVS) G Protein-Coupled Receptor Assay for human Opioid Receptor Mu (Opiate Mu) (AID 2283290);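 also: hits lower bound tracer signal versus DMSO meaning displacement of the ligand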
# human Opioid Receptor Mu (Opiate Mu), OPRM1 (gene 4988), sequence (P35372 whole entry, looked up): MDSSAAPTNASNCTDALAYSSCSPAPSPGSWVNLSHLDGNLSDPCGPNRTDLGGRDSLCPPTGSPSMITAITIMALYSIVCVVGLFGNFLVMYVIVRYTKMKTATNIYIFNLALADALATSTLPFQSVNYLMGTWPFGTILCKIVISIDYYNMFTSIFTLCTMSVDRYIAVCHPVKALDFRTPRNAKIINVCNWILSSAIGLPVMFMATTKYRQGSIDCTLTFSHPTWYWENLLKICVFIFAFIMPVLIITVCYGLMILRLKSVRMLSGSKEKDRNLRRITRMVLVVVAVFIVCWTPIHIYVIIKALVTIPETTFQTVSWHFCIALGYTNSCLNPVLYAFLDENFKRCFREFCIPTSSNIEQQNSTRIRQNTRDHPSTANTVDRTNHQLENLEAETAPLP
# Procedure, shortened: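 Cell-free radioligand binding to membranes from CHO cells expressing the receptor; bound tracer measured by filter-based scintillation counting 2.5 hours after dosing. Loss of signal versus DMSO baseline reflects displacement; primary screen at 25 uM in duplicate, actives followed up in concentration series.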
# [12] = STM_H9_OrnCyssISnorm_ratio: Stemina devTOX quickPredict H9 human embryonic stem cell (hESC)-based Assay for Ornithine (ORN):Cystine (CYSS) Ratio (AID 2283714)
# Procedure, shortened: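 Undifferentiated H9 hESCs exposed 72 h, media and compound replaced every 24 h; final 24-h conditioned media deproteinized and analysed by UPLC-HRMS against C13 spike-ins. Value is the internal-standard-normalized ORN/CYSS ratio versus 0.1% DMSO.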
# [13] = biological target: Bile acid receptor (Homo sapiens) (UniProt Q96RI1); assay: OT_FXR_FXRSRC1_1440: Odyssey Thera (OT) 24-hour HEK293T Protein-Complementation Assay for Farnesoid X receptor/SRC-1 Co-activator (AID 2283384)
# Procedure, shortened: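 HEK293T cells were dosed with compound and read 24 h later by fluorescence intensity from protein-fragment complementation reporting FXR/SRC-1 co-activator interaction. Gain of signal was fitted relative to DMSO negative control as baseline.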
# IYD (gene 389434) = assay: CCTE_GLTED_hIYD: CCTE's human Iodotyrosine Deiodinase (xIYD) Inhibition Assay, Great Lakes Toxicology and Ecology Division (GLTED) Lab (AID 2284317);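 also: cell-free human IYD enzyme made in baculovirus insect cells; iodide freed from monoiodotyrosine measured by cerium arsenite color change at 420 nm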
# Procedure, shortened: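 Human IYD expressed in a baculovirus-insect cell system was incubated 3 h with monoiodotyrosine and test chemical. Released iodide, separated on Dowex columns, was quantified by the Sandell-Kolthoff reaction at 420 nm; plates were normalized to MNT and DMSO/NaOH controls.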
# [14] = biological target: chimpanzee Androgen Receptor (AR), AR (gene 747460) (UniProt O97775); assay: NVS_NR_cAR: NovaScreen (NVS) Nuclear Receptor Binding Assay for chimpanzee Androgen Receptor (AR) (AID 2283346);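 also: radioligand displacement from AR measured by scintillation counting in a cell-free assay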
# chimpanzee Androgen Receptor (AR), AR (gene 747460), sequence (O97775 whole entry, looked up): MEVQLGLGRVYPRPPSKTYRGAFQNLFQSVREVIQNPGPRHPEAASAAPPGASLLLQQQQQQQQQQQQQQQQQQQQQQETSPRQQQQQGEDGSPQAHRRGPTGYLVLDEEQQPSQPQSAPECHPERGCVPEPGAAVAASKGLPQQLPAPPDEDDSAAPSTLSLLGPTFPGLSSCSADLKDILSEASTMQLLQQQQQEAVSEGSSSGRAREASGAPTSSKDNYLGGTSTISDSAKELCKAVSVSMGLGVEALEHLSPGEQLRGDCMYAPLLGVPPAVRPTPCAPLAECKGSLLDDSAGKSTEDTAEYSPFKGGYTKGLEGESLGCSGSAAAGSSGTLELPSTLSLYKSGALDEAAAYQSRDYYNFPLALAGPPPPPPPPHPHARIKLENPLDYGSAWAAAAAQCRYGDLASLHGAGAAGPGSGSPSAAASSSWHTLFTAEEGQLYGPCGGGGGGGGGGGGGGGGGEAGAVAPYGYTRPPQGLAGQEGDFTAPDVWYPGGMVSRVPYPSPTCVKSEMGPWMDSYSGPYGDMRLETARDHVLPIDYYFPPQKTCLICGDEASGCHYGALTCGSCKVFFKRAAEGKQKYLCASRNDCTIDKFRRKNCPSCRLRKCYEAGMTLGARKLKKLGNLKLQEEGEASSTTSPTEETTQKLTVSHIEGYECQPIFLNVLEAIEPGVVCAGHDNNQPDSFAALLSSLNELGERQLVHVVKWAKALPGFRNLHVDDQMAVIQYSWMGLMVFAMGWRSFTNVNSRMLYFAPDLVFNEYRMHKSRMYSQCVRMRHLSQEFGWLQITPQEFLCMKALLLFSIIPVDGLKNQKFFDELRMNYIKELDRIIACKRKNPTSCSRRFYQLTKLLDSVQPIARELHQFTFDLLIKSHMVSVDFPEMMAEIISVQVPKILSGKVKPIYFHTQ
# Procedure, shortened: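 Radioligand binding to chimpanzee AR expressed in Sf9/Sf21 cells, cell-free, measured 72 h after dosing by lysate-based scintillation counting. Loss of signal vs DMSO; initial duplicate screen at 25 uM, actives retested in concentration series.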
# [15] = system: zebrafish Androgen Receptor (AR), gene 100005148; assay: ATG_zfAR_XSP1: Attagene TRANS-FACTORIAL Multi-Species (XSP1) HepG2 Assay for zebrafish Androgen Receptor (AR) (AID 2283771)
# Procedure, shortened: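 HepG2 cells were transiently transfected with a zebrafish AR-GAL4 reporter system and partially stimulated with 3 nM 6-alpha-fluorotestosterone. Reporter mRNA was measured after 24 h dosing by RT-PCR with capillary electrophoresis, and gain-of-signal was fitted relative to DMSO.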
# [16] = system: zebrafish Estrogen Receptor (ESR2B), gene 317733; assay: ATG_zfER2b_XSP1: Attagene TRANS-FACTORIAL Multi-Species (XSP1) HepG2 Assay for zebrafish Estrogen Receptor (ESR2B) (AID 2283773)
# Procedure, shortened: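 HepG2 cells transiently transfected with GAL4-UAS reporter units for chimeric zebrafish ER2b-Gal4, with 3 nM 6-alpha-fluorotestosterone present; reporter mRNA measured 24 h after dosing by RT-PCR and capillary electrophoresis, gain versus DMSO.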
# [17] = biological target: chicken Estrogen Receptor (ESR1), ESR1 (gene 396099) (UniProt P06212); assay: ATG_chERa_XSP1: Attagene TRANS-FACTORIAL Multi-Species (XSP1) HepG2 Assay for chicken Estrogen Receptor (ESR1) (AID 2283779)
# chicken Estrogen Receptor (ESR1), ESR1 (gene 396099), sequence (P06212 whole entry, looked up, the tested form may be a part): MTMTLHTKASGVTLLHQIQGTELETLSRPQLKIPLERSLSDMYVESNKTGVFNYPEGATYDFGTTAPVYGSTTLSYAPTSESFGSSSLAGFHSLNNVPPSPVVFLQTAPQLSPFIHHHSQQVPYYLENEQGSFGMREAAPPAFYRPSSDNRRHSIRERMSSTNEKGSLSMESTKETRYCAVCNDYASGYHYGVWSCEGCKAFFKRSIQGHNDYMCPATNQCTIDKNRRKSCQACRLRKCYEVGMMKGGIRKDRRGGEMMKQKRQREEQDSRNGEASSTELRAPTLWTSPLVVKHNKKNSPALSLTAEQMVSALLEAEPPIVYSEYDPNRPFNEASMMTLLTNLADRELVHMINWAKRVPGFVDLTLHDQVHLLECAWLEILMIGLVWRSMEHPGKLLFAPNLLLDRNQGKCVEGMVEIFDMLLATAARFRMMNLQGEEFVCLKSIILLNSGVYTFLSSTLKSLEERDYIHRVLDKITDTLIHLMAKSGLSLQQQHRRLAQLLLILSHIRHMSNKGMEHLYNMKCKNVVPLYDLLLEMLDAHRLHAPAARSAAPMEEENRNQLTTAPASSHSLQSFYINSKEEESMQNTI
# Procedure, shortened: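 HepG2 cells transiently transfected with GAL4-UAS reporter units for chimeric chicken ERα-Gal4, dosed 24 h with 3 nM 6-alpha-fluorotestosterone present. Reporter mRNA by RT-PCR and capillary electrophoresis; gain-of-signal fit versus DMSO.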
# [18] = system: turtle Estrogen Receptor (ESR1), gene 101933533; assay: ATG_trERa_XSP1: Attagene TRANS-FACTORIAL Multi-Species (XSP1) HepG2 Assay for turtle Estrogen Receptor (ESR1) (AID 2283781)
# Procedure, shortened: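 Turtle ERa as a GAL4 chimera in transiently transfected HepG2 cells; reporter mRNA quantified 24 h after dosing by RT-PCR and capillary electrophoresis. 3 nM 6-alpha-fluorotestosterone present; gain of signal versus DMSO.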
smiles,measurement,setting,value
c1ccc2c(c1)CCCC2,outcome,[1],inactive
same,outcome,[2],inactive
same,outcome,[3],inactive
same,outcome,[4],inactive
same,outcome,AR (gene 367) [5],inactive
same,outcome,AR (gene 367) [6],inactive
same,outcome,[7],inactive
same,outcome,[8],inactive
ClC1=C(Cl)[C@]2(Cl)[C@@H]3[C@@H](Cl)[C@H](Cl)C[C@@H]3[C@@]1(Cl)C2(Cl)Cl,outcome,PGR (gene 5241),inactive
CC(C)(C)C(=O)CCl,outcome,[9],inactive
O=C1C(Cl)=C(Cl)C(=O)C(Cl)=C1Cl,AC50,[10],1.07 µM (active)
same,AC50,[11],4.48 µM (active)
same,outcome,[12],inactive
CC(O)CN(CC(C)O)CC(C)O (stereo not given),outcome,[13],inactive
CCC1CCC(=O)O1 (stereo not given),outcome,IYD (gene 389434),inactive
CC(=O)c1cc2c(cc1C)C(C)(C)C(C)CC2(C)C (stereo not given),outcome,[14],inactive
same,AC50,[15],64.4 µM (active)
same,AC50,[16],25.5 µM (active)
same,AC50,[17],59.7 µM (active)
same,outcome,[18],inactive
